# ALR inh – blocks human ALR sulfhydryl oxidase activity | P55789 | purified ALR, DTT oxidation, H2O2 HRP-luminol luminescence | inhibition, % (no concentration beside the values) | 290,000 tested, 3.8% active | AID 485317;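 active means mean replicate inhibition above about 79%, with every replicate also reaching it, limit read from the data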
# Calb FLC – affects C. albicans growth with fluconazole | C. albicans CaCi-2 (fluconazole-resistant clinical isolate) + fluconazole, Alamar Blue growth, 48 h | growth inhibition, % (test concentration not listed) | 300,000 tested, 0.57% active;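 active means growth inhibition above about 58% in most replicates, limit read from the data, passing the limit was not always enough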;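 further: all wells also contain fluconazole at 8 µg/ml as a sub-toxic cotreatment; 0% = median of DMSO wells and 100% = median of geldanamycin control wells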
# PP5 inh – blocks human protein phosphatase 5 activity; inhibition, % at 6.7 µM; 320,000 tested, 0.18% active; purified PP5c, OMFP substrate fluorescence; AID 1987;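 active means inhibition above the campaign's mean inhibition across all tested compounds plus 3 SD, cut at about 9.5% in these data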;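 further: 0% = DMSO only and 100% = 100 µM cantharidin control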
# PP1 inh – blocks human PP1-alpha phosphatase, a PP5 counter-screen; inhibition, % at 6.7 µM; purified PP1alpha, OMFP fluorescence; 320,000 tested, 0.9% active;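 active means inhibition above the mean inhibition of all tested compounds plus 3 SD, computed separately for each screening campaign, cut at about 15% in these data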
# Target sequence (P62136 whole entry, looked up): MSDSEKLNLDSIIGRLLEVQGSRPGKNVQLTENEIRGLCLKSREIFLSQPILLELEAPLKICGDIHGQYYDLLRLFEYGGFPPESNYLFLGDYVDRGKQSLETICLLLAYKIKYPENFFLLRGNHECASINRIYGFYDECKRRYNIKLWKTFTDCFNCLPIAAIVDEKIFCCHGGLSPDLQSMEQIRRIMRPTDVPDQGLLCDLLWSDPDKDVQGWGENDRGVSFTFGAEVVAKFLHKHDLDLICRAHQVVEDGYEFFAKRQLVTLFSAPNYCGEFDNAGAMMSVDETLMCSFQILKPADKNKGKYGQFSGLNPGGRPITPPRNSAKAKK
# CSC inhib – cancer stem cell inhibition. cancer stem cell-like cells viability, luminescence. inhibition, % at 7.5 µM. 300,000 tested, 1.1% active. AID 2717; in the data active means inhibition above about 75%; tested in HMLE shEcad cells
# PP5 inh confirm – PP5 (human) inhibition, confirmation; shares compounds with PP5 inh; Purified PP5, fluorogenic phosphatase substrate, fluorescence; inhibition, % at 6.7 µM; 460 tested, 22% active; AID 2331; in the data active means inhibition above about 9.5%
# PP1 inh counter – counter-screen for PP5 inhibitors: human PP1 phosphatase inhibition; shares compounds with PP5 inh; 460 tested, 4% active; PP1 enzyme, fluorescent phosphatase substrate; AID 2355; inhibition, % at 6.7 µM; in the data active means inhibition above about 16%
# * marks the source's active call; other numbers are inactive results; ? = inconclusive; / = no result given. Rows were chosen to be rich in hits. Some 5.4% of all compounds tested hit in one or more screens of this group.
SMILES,ALR inh,Calb FLC,PP5 inh,PP1 inh,CSC inhib,PP5 inh confirm,PP1 inh counter
COc1ccc(-c2nn(-c3ccccc3)cc2C2CC(c3cccs3)=NN2C(=O)CCCC(=O)O)cc1 (stereo not drawn),1,31,3,4,-23,/,/
Fc1ccccc1OCCCCN1CCCCC1,6,-13,13*,0,-18,-3,-5
O=C1CCCCN1CCC(=O)N1CCCC(N2CCN(c3cccc(Cl)c3)CC2)C1 (stereo not drawn),?,0,0,-5,8,/,/
Cc1c(NC(=S)N/N=C/c2cc([N+](=O)[O-])ccc2O)c(=O)n(-c2ccccc2)n1C,63,5,12*,3,4,-7,-3
CCOc1cc(CNc2ncc(-c3ccc(OC)cc3)n2C)ccc1O,78*,9,10*,0,-11,1,-3
Nc1nc(Nc2cccc(F)c2)nc(NCc2ccco2)c1[N+](=O)[O-],4,-6,11*,3,37,3,5
N#Cc1c(N2CCCC2)nc(N)c2c(N)nc(N3CCCC3)cc12,-161,43,16*,6,/,25*,18*
CCn1nnc(-c2ccccc2NS(=O)(=O)c2ccc(S(=O)(=O)N(C)C3CCCCC3)cc2)n1,-1,-22,12*,1,7,-3,-1
Cc1ccccc1-n1c(=O)[nH]c(=O)c2c(N)c(C(=O)c3ccc(Cl)cc3)sc21,-10,5,-1,5,-15,/,/
O=C(O)CCCN1C(=O)C2C3CCC(O3)C2C1=O (stereo not drawn),-4,-1,17*,5,11,7,4
CCOC(=O)C1=C(C)OC2(O)c3ccccc3C(=O)C12O (stereo not drawn),26,-4,12*,2,-12,41*,13
O=C1C(O)=C(O)C(=O)c2ccccc21,42,/,13*,6,0,14*,28*
CC(C)CCn1c(N)c(S(=O)(=O)c2cccs2)c2nc3ccccc3nc21,-2,18,10*,3,/,7,4
CCOC(=O)c1c(C)nc2ccccc2c1-c1ccccc1,-6,3,4,-2,/,/,/
CCOc1ccccc1NC(=O)C1C2C=CC(O2)C1C(=O)O (stereo not drawn),-7,-1,30*,3,-5,2,11
Cc1c(C(=O)OC(C)C)sc(N)c1C(=O)OC(C)C,0,-2,5,9,-15,/,/
CC(=O)c1cccc(-c2ccc3c(=O)[nH]c(Nc4ccccc4)cc3c2)c1,-117,4,9.7*,13,10,29*,21*
Cn1c(CNC(=O)c2cccs2)nnc1SCC(=O)Nc1ccccc1,-2,-2,-5,5,-2,/,/
Cn1c(SCC(=O)N2c3ccccc3CCc3ccccc32)nnc1-c1ccc(O)cc1,0,19,9.7*,-4,-8,-4,-6
Cc1ccn(CC(=O)N2CCCC(Nc3ccc(F)c(F)c3)C2)n1 (stereo not drawn),4,8,-2,-5,8,/,/
Cn1c(NC(=O)c2ccc(Cl)cc2)cc(=O)n(C)c1=O,0,-2,-3,4,-9,/,/
O=C1Cc2ccccc2Sc2cc(OCCCN3CCCCC3)ccc21,-21,20,-1,-4,-7,/,/
CCOC(=O)/C(C#N)=C1/C=C(C)NC(c2ccccc2O)=N1,43,27,12*,5,33,-1,2
CC1(C)Cc2c(sc(NC(=O)Nc3ccccc3)c2C(N)=O)CO1,73,19,11*,1,-23,-1,-1
CCOC(=O)Cc1csc(NC(=O)c2ccc(Cl)nc2)n1,-4,14,13*,0,20,-7,-3
CCCc1cc(=O)oc2c(C)c(OCC(=O)N3C[C@H]4C[C@@H](C3)c3cccc(=O)n3C4)ccc12,/,-1,1,3,-16,/,/
O=c1c2ccccc2[nH]c(=S)n1CCN1CCN(Cc2ccccc2)CC1,-2,18,-4,-2,-13,/,/
O=C(Cn1c(=O)oc2ccccc21)NC(=O)NCc1ccccc1,-2,-2,-2,2,4,/,/

# Screening data (PubChem BioAssay)
